PubChem BioAssay (NCI)
“And” between values parts separate entries of the source, which are not always exact repeats. Equal values may be shown once. This is part of a sample that, as a whole, favours compounds with a hit. Of some 79,000 tested, about 15% had one in any assay. Some compounds were tested as several samples or in several runs, with calls that do not always agree. The source made the active and inactive calls. Cut-off read from the data, not from the text of the source: active = growth inhibition above about 70%; inactive = the rest.

Experiments:
[1] = NCI Yeast Anticancer Drug Screen. Data for the mec2-1 strain (AID 157); conditions: S. cerevisiae mec2-1 strain, stronger effect = higher value
Procedure, shortened: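 Using mec2-1 yeast: add compound, measure growth, express inhibition versus vehicle-treated cultures.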

[2] = NCI Yeast Anticancer Drug Screen. Data for the rad14 strain (AID 159);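 note: 0% = growth of vehicle-treated control cultures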; conditions: S. cerevisiae rad14 strain growth inhibition, stronger effect = higher value
Procedure, shortened: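 Vehicle-treated cultures served as the baseline for growth inhibition of a DNA repair-mutant yeast strain exposed to each compound.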

[3] = NCI Yeast Anticancer Drug Screen. Data for the sgs1 mgt1 strain (AID 161);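 note: 0% = growth of cultures given vehicle only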; conditions: S. cerevisiae sgs1 mgt1 strain, stronger effect = higher value
Procedure, shortened: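 Growth of a repair-deficient yeast mutant was monitored after compound treatment and expressed as inhibition relative to vehicle-treated cultures.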

[4] = NCI Yeast Anticancer Drug Screen. Data for the CLN2oe strain (AID 163);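 note: 0% = growth of vehicle-only control cultures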; conditions: S. cerevisiae CLN2oe strain, stronger effect = higher value
Procedure, shortened: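 Whole-cell yeast growth assay. A strain engineered for altered cell-cycle control received compound, and inhibition relative to vehicle-treated cultures was recorded.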

[5] = NCI Yeast Anticancer Drug Screen. Data for the cln2 rad14 strain (AID 165);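 note: 0% = growth equal to vehicle treated cultures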; conditions: S. cerevisiae cln2 rad14 strain, stronger effect = higher value
Procedure, shortened: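 Yeast strain cln2 rad14, bearing defects in cell cycle control and DNA repair, serves as the test system; values reflect growth inhibition compared with vehicle.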

[6] = NCI Yeast Anticancer Drug Screen. Data for the bub3 strain (AID 167); conditions: S. cerevisiae bub3 mutant strain, stronger effect = higher value
Procedure, shortened: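 Inhibition values come from growth of compound-treated mutant yeast normalised to vehicle-treated controls.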

[7] = NCI Yeast Anticancer Drug Screen. Data for the wt2 strain (AID 169);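 note: 0% = growth of vehicle-treated yeast cultures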; conditions: S. cerevisiae wt2 strain growth inhibition, stronger effect = higher value
Procedure, shortened: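 Treated yeast vs. vehicle-treated yeast: growth inhibition determined.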

[8] = NCI Yeast Anticancer Drug Screen. Data for the mlh1 strain (AID 171);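 note: 0% = growth of vehicle-treated control cultures of the same strain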; conditions: S. cerevisiae mlh1 strain growth inhibition, stronger effect = higher value
Procedure, shortened: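 A yeast strain with a defined genetic lesion serves as the test organism. Cultures receive compound or vehicle, and growth is measured.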

[9] = NCI Yeast Anticancer Drug Screen. Data for the sgs1 strain (AID 173);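 note: 0% = growth of vehicle-only control cultures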; conditions: S. cerevisiae sgs1 mutant, stronger effect = higher value
Procedure, shortened: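 A genetically defined yeast mutant is incubated with the test compound, and its growth is compared to that of the same strain given vehicle.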

[10] = NCI Yeast Anticancer Drug Screen. Data for the mlh1 rad18 strain (AID 175); conditions: S. cerevisiae mlh1 rad18 strain growth inhibition, stronger effect = higher value
Procedure, shortened: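 Steps: expose repair-defective yeast to compound; measure growth; express inhibition against vehicle-treated controls.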

[11] = NCI Yeast Anticancer Drug Screen. Data for the rad18 strain (AID 177); conditions: S. cerevisiae rad18 mutant growth inhibition, stronger effect = higher value
Procedure, shortened: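 Measured value is growth inhibition of a yeast strain bearing a DNA repair alteration, referenced to vehicle-treated cells.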

[12] = NCI Yeast Anticancer Drug Screen. Data for the rad52 strain (AID 147);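 note: 0% = growth of vehicle-treated control cultures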; conditions: S. cerevisiae rad52 mutant growth inhibition, stronger effect = higher value
Procedure, shortened: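 Here a repair-compromised yeast strain receives each compound; its growth is then quantified and normalised to vehicle-only controls.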

[13] = NCI Yeast Anticancer Drug Screen. Data for the wt1 strain (AID 149);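 note: 0% = growth of vehicle-treated wt1 cultures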; conditions: S. cerevisiae wt1 strain (SPY 50644) growth inhibition, stronger effect = higher value
Procedure, shortened: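 Vehicle-normalised growth inhibition; strain wt1; compound exposure.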

[14] = NCI Yeast Anticancer Drug Screen. Data for the rad50EPP+ strain (AID 151);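 note: 0% = growth of vehicle-treated control cultures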; conditions: S. cerevisiae rad50 mutant strain, stronger effect = higher value
Procedure, shortened: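 Read-out is yeast growth inhibition relative to vehicle; cells used were the rad50EPP+ strain.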

[15] = NCI Yeast Anticancer Drug Screen. Data for the mgt1 strain (AID 153); conditions: S. cerevisiae mgt1 mutant growth inhibition, stronger effect = higher value
Procedure, shortened: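 Measured: inhibition of mgt1 yeast growth by compound, normalized to vehicle-treated cultures.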

[16] = NCI Yeast Anticancer Drug Screen. Data for the rad50 strain (AID 155);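 note: 0% = growth of vehicle-only cultures of the same strain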; conditions: S. cerevisiae rad50 strain growth inhibition, stronger effect = higher value
Procedure, shortened: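 A DNA repair-deficient yeast mutant serves as the test organism; compound-induced growth inhibition is calculated against vehicle-treated cells.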

[17] = at 5.0 µM (retest, dose inferred, filed as 0.5)
[18] = at 50.0 µM (retest, dose inferred, filed as 5.0)

Measured: growth inhibition

O=C(O)CCCc1cc(I)c(N(CCCl)CCCl)c(I)c1
inactive: [1]; [17] 11% | [1]; at 11.0 µM -36% | [1]; at 33.0 µM 60% | [1]; at 50.0 µM 69.1% | [2]; at 1.2 µM -59% | [2]; at 3.7 µM -59% | [2]; at 11.0 µM -26% | [2]; at 33.0 µM 37% | [3]; [17] 50% | [3]; at 50.0 µM 46.2% | [4]; at 1.2 µM -13% | [4]; at 3.7 µM -23% | [4]; at 11.0 µM -13% | [5]; [17] 45% | [5]; at 50.0 µM 53.5% | [6]; at 1.2 µM -58% | [6]; at 3.7 µM -37% | [6]; [17] 51% | [6]; at 11.0 µM -60% | [6]; at 50.0 µM 48% | [7]; at 1.2 µM -13% | [7]; at 3.7 µM -14% | [7]; at 11.0 µM -19% | [8]; at 1.2 µM -50% | [8]; at 3.7 µM -29% | [8]; at 11.0 µM -38% | [9]; at 1.2 µM -40% | [9]; at 3.7 µM -46% | [9]; at 11.0 µM -24% | [10]; [17] 25% | [10]; at 50.0 µM 69.3% | [11]; at 1.2 µM -63% | [11]; at 3.7 µM -50% | [11]; at 11.0 µM -13%
active: [1]; [18] 99% | [1]; at 100.0 µM 95% | [2]; at 100.0 µM 95% | [3]; [18] 99% | [4]; at 33.0 µM 87% | [4]; at 100.0 µM 97% | [5]; [18] 98% | [6]; at 33.0 µM 73% | [6]; [18] 97% | [6]; at 100.0 µM 94% | [7]; at 33.0 µM 91% | [7]; at 100.0 µM 97% | [8]; at 33.0 µM 85% | [8]; at 100.0 µM 95% | [9]; at 33.0 µM 88% | [9]; at 100.0 µM 96% | [10]; [18] 98% | [11]; at 33.0 µM 76% | [11]; at 100.0 µM 93%

Oc1c(Br)cc(Br)cc1Br
49% (inactive) and 98.4% (active): [5]; at 50.0 µM
59.5% (inactive) and 98.7% (active): [3]; at 50.0 µM
66.5% (inactive) and 99% (active): [16]; at 50.0 µM
54% (inactive) and 98% (active): [16]; [18]
52% (inactive) and 99.5% (active): [1]; at 50.0 µM
59.6% (inactive) and 99% (active): [10]; at 50.0 µM
inactive: [12]; at 1.2 µM 5% | [12]; at 3.7 µM 2% | [12]; at 11.0 µM 3% | [12]; at 33.0 µM 30% | [13]; at 1.2 µM -4% | [13]; at 3.7 µM -7% | [13]; at 11.0 µM 2% | [13]; at 33.0 µM 37% | [14]; at 1.2 µM 3% | [14]; at 3.7 µM 12% | [14]; at 11.0 µM 30% | [14]; at 33.0 µM 60% | [15]; at 1.2 µM 12% | [15]; at 3.7 µM 1% | [15]; at 11.0 µM 24% | [15]; at 33.0 µM 52% | [16]; at 1.2 µM 10% | [16]; at 3.7 µM 4% | [16]; [17] 41% and -1% | [16]; at 11.0 µM 5% | [16]; at 33.0 µM 41% | [1]; at 1.2 µM -1% | [1]; at 3.7 µM -7% | [1]; [17] 25% and 4% | [1]; at 11.0 µM 1% | [1]; at 33.0 µM 38% | [2]; at 1.2 µM -2% | [2]; at 3.7 µM 3% | [2]; at 11.0 µM 0% | [2]; at 33.0 µM 36% | [3]; [17] 7% | [4]; at 1.2 µM -14% | [4]; at 3.7 µM 7% | [4]; at 11.0 µM -1% | [4]; at 33.0 µM 21% | [5]; [17] 47% and -11% | [6]; at 1.2 µM -5% | [6]; at 3.7 µM 18% | [6]; [17] 40% and 0% | [6]; at 11.0 µM 24% | [6]; at 33.0 µM 39% | [7]; at 1.2 µM -8% | [7]; at 3.7 µM -9% | [7]; at 11.0 µM -8% | [7]; at 33.0 µM 26% | [8]; at 1.2 µM -3% | [8]; at 3.7 µM -19% | [8]; at 11.0 µM -9% | [8]; at 33.0 µM 22% | [10]; [17] 41% and 15% | [11]; at 1.2 µM 7% | [11]; at 3.7 µM 1% | [11]; at 11.0 µM 3% | [11]; at 33.0 µM 32%
active: [12]; at 100.0 µM 88% | [13]; at 100.0 µM 91% | [14]; at 100.0 µM 88% | [15]; at 100.0 µM 82% | [16]; at 100.0 µM 91% | [1]; at 100.0 µM 86% | [2]; at 100.0 µM 77% | [3]; [18] 79% and 99% | [4]; at 100.0 µM 89% | [5]; [18] 87% and 99% | [6]; [18] 86% and 98% | [6]; at 50.0 µM 70.3% and 99.2% | [6]; at 100.0 µM 87% | [7]; at 100.0 µM 84% | [8]; at 100.0 µM 78% | [11]; at 100.0 µM 88%
35% (inactive) and 97% (active): [10]; [18]
44% (inactive) and 99% (active): [1]; [18]
